This is part of a sample that, as a whole, favours compounds with a hit. Of some 83,000 tested, about 20% had one in any assay.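 A percent growth of 40 corresponds to 60% growth inhibition; 0 means no net growth; -100 means all cells died. Active threshold: below 10.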 Active and inactive are the calls of the source.
How the values were obtained:
Assay in all cases: NCI-60 one-dose screen, 48 h (100 = growth as untreated, 0 = no growth, -100 = all killed)
Details in all cases: 10 µM unless noted
NCI-H23 lung = tested on: NCI-H23 lung
NCI-H226 lung = tested on: NCI-H226 lung
NCI-H322M lung = tested on: NCI-H322M lung
HOP-62 NSCLC = tested on: HOP-62 NSCLC
NCI-H460 lung = tested on: NCI-H460 lung
HOP-92 NSCLC = tested on: HOP-92 NSCLC
NCI-H522 lung = tested on: NCI-H522 lung
A549/ATCC NSCLC = tested on: A549/ATCC NSCLC
786-0 renal = tested on: 786-0 renal
COLO 205 colon = tested on: COLO 205 colon

Measured: growth

O=C(NN1C(=O)/C(=C/C=C/c2ccc([N+](=O)[O-])o2)SC1=S)c1ccc([N+](=O)[O-])cc1
active: NCI-H23 lung -88.4% | NCI-H226 lung -83.3% | NCI-H322M lung -100% | HOP-62 NSCLC -100% | NCI-H460 lung -48.9% | HOP-92 NSCLC -84.2% | NCI-H522 lung -88.7% | A549/ATCC NSCLC -93% | 786-0 renal -80.1% | COLO 205 colon -94.1%

S=C(NCCc1ccccc1)Nc1ccc(OCc2nc3ccc(Cl)cc3[nH]2)cc1
active: NCI-H522 lung -26.8%
inactive: NCI-H23 lung 28.6% | NCI-H226 lung 67.1% | NCI-H322M lung 57.5% | HOP-62 NSCLC 49.7% | NCI-H460 lung 10.8% | HOP-92 NSCLC 14.4% | A549/ATCC NSCLC 51.2% | 786-0 renal 29% | COLO 205 colon 43.6%

COC(=O)c1cccc(Oc2ccc(NC(=O)Nc3cc(C(F)(F)F)ccc3F)cc2)c1
active: HOP-62 NSCLC -8.81%
inactive: NCI-H23 lung 69.3% | NCI-H226 lung 57.5% | NCI-H322M lung 91.1% | NCI-H460 lung 30.6% | HOP-92 NSCLC 40.7% | NCI-H522 lung 49.8% | A549/ATCC NSCLC 47% | 786-0 renal 47.3% | COLO 205 colon 88.2%

COc1cc(/C=C/C(=O)c2cnn(-c3cc(=O)[nH]c4ccccc34)c2C)cc(OC)c1OC
active: NCI-H23 lung 3.65% | HOP-62 NSCLC -1.9% | NCI-H460 lung 7.98% | NCI-H522 lung -18.1% | A549/ATCC NSCLC 7.4% | COLO 205 colon 4.15%
inactive: NCI-H226 lung 21.9% | NCI-H322M lung 12.8% | HOP-92 NSCLC 23.3% | 786-0 renal 18.2%

N#CC1=C(c2ccco2)Nc2c(c(-c3ccccc3)nn2-c2ccccc2)C12C(=O)Nc1ccc(Cl)cc12 (stereo not given)
inactive: NCI-H23 lung 45.6% | NCI-H322M lung 50.7% | COLO 205 colon 79.6%
active: NCI-H226 lung -9.04% | HOP-62 NSCLC -47.9% | NCI-H460 lung 0.156% | HOP-92 NSCLC -0.851% | NCI-H522 lung 0.0636% | A549/ATCC NSCLC -37.1% | 786-0 renal -14.5%

N#C/C(=C1/C(=O)Nc2ccccc21)c1nnc(NC(=O)c2ccc(-n3c(=O)[nH]c4ccccc4c3=O)cc2)s1
inactive: NCI-H23 lung 30.4% | NCI-H226 lung 34.4% | NCI-H322M lung 53.6% | HOP-62 NSCLC 53.7% | HOP-92 NSCLC 56% | NCI-H522 lung 14.3% | A549/ATCC NSCLC 49.8% | 786-0 renal 66.1%
active: NCI-H460 lung 6.96% | COLO 205 colon -0.152%

Cc1cccc(/C=C/c2ccc(NC(=S)NCCCCN(C)C)cc2)c1
active: NCI-H23 lung -99.7% | NCI-H226 lung -72.1% | NCI-H322M lung -91.1% | HOP-62 NSCLC -67.4% | NCI-H460 lung -85.5% | HOP-92 NSCLC -57.2% | NCI-H522 lung -73.7% | A549/ATCC NSCLC -57.9% | 786-0 renal -57.4% | COLO 205 colon -69.5%

CN1C(=O)/C(=C\C(=O)c2cc3ccccc3oc2=O)c2ccccc21
inactive: NCI-H23 lung 46.3% | NCI-H226 lung 75.4% | NCI-H322M lung 98.7% | HOP-62 NSCLC 54.4% | NCI-H460 lung 92.1% | HOP-92 NSCLC 64.3% | A549/ATCC NSCLC 78.3% | 786-0 renal 80.7% | COLO 205 colon 52.2%
active: NCI-H522 lung -68.8%

COc1ccc(C(=O)C[n+]2cccc3c4ccccc4ccc32)cc1
inactive: NCI-H23 lung 28.4% | NCI-H226 lung 59.1% | NCI-H322M lung 68.8% | HOP-62 NSCLC 44.2% | NCI-H460 lung 19.4% | HOP-92 NSCLC 12.5% | NCI-H522 lung 28.8% | A549/ATCC NSCLC 38.2% | 786-0 renal 66.9% | COLO 205 colon 26.5%

COc1ccc2[nH]c(O)c(N=Nc3nc(-c4ccc(Br)cc4)cs3)c2c1
inactive: NCI-H322M lung 28.2% | NCI-H522 lung 19.1%
active: NCI-H23 lung -6.52% | NCI-H226 lung -36.4% | HOP-62 NSCLC -10.1% | NCI-H460 lung -35.4% | HOP-92 NSCLC -34.4% | A549/ATCC NSCLC -41.3% | 786-0 renal -81.3% | COLO 205 colon -13.2%

Cc1cc(C)c2[nH]c(=O)c(C(c3nnnn3Cc3ccc4c(c3)OCO4)N3CCN(C)CC3)cc2c1 (stereo not given)
inactive: NCI-H23 lung 105% | NCI-H226 lung 102% | NCI-H322M lung 107% | HOP-62 NSCLC 111% | NCI-H460 lung 112% | HOP-92 NSCLC 99.9% | NCI-H522 lung 120% | A549/ATCC NSCLC 105% | 786-0 renal 97.9% | COLO 205 colon 114%

COc1sc(/C=N/NC(=O)c2[nH]c3ccc(Br)cc3c2-c2ccccc2)cc1Br
active: NCI-H23 lung -14.1% | NCI-H460 lung -7.71% | NCI-H522 lung -35.8% | A549/ATCC NSCLC 6.26% | 786-0 renal -1.7% | COLO 205 colon 0.155%
inactive: NCI-H226 lung 14.7% | NCI-H322M lung 31.4% | HOP-62 NSCLC 12.2% | HOP-92 NSCLC 63.7%

COc1ccc2[nH]c(=O)c(CSc3ccccc3Nc3nccc(-c4ccc(Cl)cc4)n3)cc2c1
active: NCI-H522 lung 4.52%
inactive: NCI-H23 lung 43.2% | NCI-H226 lung 45.7% | NCI-H322M lung 69.5% | HOP-62 NSCLC 69.2% | NCI-H460 lung 33.3% | HOP-92 NSCLC 36.6% | A549/ATCC NSCLC 52.5% | 786-0 renal 43.4% | COLO 205 colon 61.8%

— PubChem BioAssay (NCI)
